PubChem BioAssay (NCATS)
Several values for one entry are separate records, joined by “and”; a condition that tells them apart may be missing. Equal entries are not always repeated. Records with an inconclusive call do not appear. Activity calls are given as the source filed them. The call rests on the fitted dose curve; in most records, active means well fitted inhibition curve with a large enough effect; inconclusive means small, poorly fitted or top-dose-only effect; inactive means flat fitted curve, though single readings scatter.

Legend:
GB4 = assay: qHTS profiling for inhibitors of Plasmodium falciparum proliferation (AID 504749); further: potency means the concentration at half of the fitted maximal effect; conditions: P. falciparum in erythrocytes, SYBR Green DNA, 72 h; series mostly up to 28.7 µM
In short: (§1)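 Readout was DNA-dye fluorescence from lysed cultures, ex 485/em 535 nm. Parasitized red cells had grown 72 h with compound; data scaled between 0.29 uM artemisinin and DMSO wells and corrected using vehicle-only plates.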

HB3 = assay: as above; conditions: P. falciparum in erythrocytes, SYBR Green DNA, 72 h; series mostly up to 28.7 µM
In short: as §1

ICS = assay: as above; conditions: P. falciparum in erythrocytes, SYBR Green DNA, 72 h; series mostly up to 28.7 µM
In short: as §1

JCK = assay: as above; conditions: P. falciparum in erythrocytes, SYBR Green DNA, 72 h; series mostly up to 28.7 µM
In short: as §1

N140 = assay: as above; conditions: P. falciparum in erythrocytes, SYBR Green DNA, 72 h; series mostly up to 28.7 µM
In short: as §1

P93_24 = assay: as above; conditions: P. falciparum in erythrocytes, SYBR Green DNA, 72 h; series mostly up to 28.7 µM
In short: as §1

P94_40 = assay: as above; conditions: P. falciparum in erythrocytes, SYBR Green DNA, 72 h; series mostly up to 28.7 µM
In short: as §1

PAD = assay: as above; conditions: P. falciparum in erythrocytes, SYBR Green DNA, 72 h; series mostly up to 28.7 µM
In short: as §1

PC15 = assay: as above; conditions: P. falciparum in erythrocytes, SYBR Green DNA, 72 h; series mostly up to 28.7 µM
In short: as §1

PC26 = assay: as above; conditions: P. falciparum in erythrocytes, SYBR Green DNA, 72 h; series mostly up to 28.7 µM
In short: as §1

PC49 = assay: as above; conditions: P. falciparum in erythrocytes, SYBR Green DNA, 72 h; series mostly up to 28.7 µM
In short: as §1

SC27B = assay: as above; conditions: P. falciparum in erythrocytes, SYBR Green DNA, 72 h; series mostly up to 28.7 µM
In short: as §1

TAB109 = assay: as above; conditions: P. falciparum in erythrocytes, SYBR Green DNA, 72 h; series mostly up to 28.7 µM
In short: as §1

TAB113 = assay: as above; conditions: P. falciparum in erythrocytes, SYBR Green DNA, 72 h; series mostly up to 28.7 µM
In short: as §1

TAB165 = assay: as above; conditions: P. falciparum in erythrocytes, SYBR Green DNA, 72 h; series mostly up to 28.7 µM
In short: as §1

CRL-7250 = normal cell line; assay: Cytotoxic Profiling of Annotated Libraries Using Quantitative High-Throughput Screening (AID 1296008); conditions: Five cell lines viability, CellTiter-Glo ATP luminescence, 48-72 h; max response: stronger effect = lower value; on max response: on the % scale 0 is the no-effect control and ±100 the full control effect
In short: (§2)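 Cells exposed to compounds for 48 or 72 hr at 37 degrees Celsius. Viability read as ATP-coupled luminescence with CellTiter-Glo after 10 min at room temperature.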

HEK293 = assay: as above; conditions: Five cell lines viability, CellTiter-Glo ATP luminescence, 48-72 h; max response: stronger effect = lower value
In short: as §2

HaCat = assay: as above; conditions: Five cell lines viability, CellTiter-Glo ATP luminescence, 48-72 h; max response: stronger effect = lower value
In short: as §2

KB-3-1 = assay: as above; conditions: Five cell lines viability, CellTiter-Glo ATP luminescence, 48-72 h; max response: stronger effect = lower value
In short: as §2

W2 = assay: qHTS profiling for inhibitors of Plasmodium falciparum proliferation (AID 504749); further: potency means the concentration at half of the fitted maximal effect; conditions: P. falciparum in erythrocytes, SYBR Green DNA, 72 h; series mostly up to 28.7 µM
In short: as §1
Further: nearly all actives have a fitted effect of over 60% in size.

NCC(=O)CCC(=O)O
inactive: Potency (GB4) | Potency (HB3) | Potency (ICS) | Potency (JCK) | Potency (N140) | Potency (P93_24) | Potency (P94_40) | Potency (PAD) | Potency (PC15) | Potency (PC26) | Potency (PC49) | Potency (SC27B) | Potency (TAB109) | Potency (TAB113) | Potency (TAB165) | max response (CRL-7250) -2.12% | outcome (HEK293) | max response (HaCat) -9.5% | max response (KB-3-1) 1.71%

Oc1cccc(O)c1
inactive: Potency (GB4) | Potency (HB3) | Potency (ICS) | Potency (JCK) | Potency (N140) | Potency (P93_24) | Potency (P94_40) | Potency (PAD) | Potency (PC15) | Potency (PC26) | Potency (PC49) | Potency (SC27B) | Potency (TAB109) | Potency (TAB113) | Potency (TAB165) | Potency (W2) | max response (CRL-7250) -6.09% | outcome (HEK293) | outcome (HaCat) | max response (KB-3-1) -21.4%

CC(O)COc1ccccc1 (centres undefined)
inactive: Potency (GB4) | Potency (HB3) | Potency (ICS) | Potency (JCK) | Potency (N140) | Potency (P93_24) | Potency (P94_40) | Potency (PAD) | Potency (PC15) | Potency (PC26) | Potency (PC49) | Potency (SC27B) | Potency (TAB109) | Potency (TAB113) | Potency (TAB165) | Potency (W2) | max response (CRL-7250) 2.21% | outcome (HEK293) | outcome (HaCat) | max response (KB-3-1) 5.08%

CC(=O)Nc1ccc(/C=N/NC(N)=S)cc1
inactive: Potency (GB4) | Potency (HB3) | Potency (ICS) | Potency (JCK) | Potency (N140) | Potency (P93_24) | Potency (P94_40) | Potency (PAD) | Potency (PC15) | Potency (PC26) | Potency (PC49) | Potency (SC27B) | Potency (TAB109) | Potency (TAB113) | Potency (TAB165) | Potency (W2) | outcome (CRL-7250) | max response (HEK293) 0.104% | outcome (HaCat) | max response (KB-3-1) -10.7% and 2.19%

Cc1cc(O)cc2c1O[C@](C)(CCC[C@H](C)CCC[C@H](C)CCCC(C)C)CC2
inactive: Potency (GB4) | Potency (HB3) | Potency (JCK) | Potency (N140) | Potency (P93_24) | Potency (P94_40) | Potency (PAD) | Potency (PC15) | Potency (PC26) | Potency (PC49) | Potency (SC27B) | Potency (TAB109) | Potency (TAB113) | Potency (TAB165) | Potency (W2) | max response (CRL-7250) -1.48% | max response (HEK293) 2.12% | outcome (HaCat) | max response (KB-3-1) -4.01% and 1.69%
active: Potency (ICS) 8.91 µM

Cc1ncc(COP(=O)(O)O)c(C=O)c1O
inactive: Potency (GB4) | Potency (HB3) | Potency (ICS) | Potency (JCK) | Potency (N140) | Potency (P93_24) | Potency (P94_40) | Potency (PAD) | Potency (PC15) | Potency (PC26) | Potency (PC49) | Potency (SC27B) | Potency (TAB109) | Potency (TAB113) | Potency (TAB165) | Potency (W2) | max response (CRL-7250) 2.82% | outcome (HEK293) | outcome (HaCat) | max response (KB-3-1) -1.97%

NCCNCCNCCNCCN
inactive: Potency (GB4) | Potency (HB3) | Potency (ICS) | Potency (JCK) | Potency (N140) | Potency (P93_24) | Potency (P94_40) | Potency (PAD) | Potency (PC15) | Potency (PC26) | Potency (PC49) | Potency (SC27B) | Potency (TAB109) | Potency (TAB113) | Potency (TAB165) | Potency (W2) | max response (CRL-7250) 3.13% | outcome (HEK293) | outcome (HaCat) | max response (KB-3-1) -4.72%

COc1cc2[nH]c(=O)[nH]c(=O)c2cc1OC
inactive: Potency (GB4) | Potency (HB3) | Potency (ICS) | Potency (JCK) | Potency (N140) | Potency (P93_24) | Potency (P94_40) | Potency (PAD) | Potency (PC15) | Potency (PC26) | Potency (PC49) | Potency (SC27B) | Potency (TAB109) | Potency (TAB113) | Potency (TAB165) | Potency (W2) | outcome (CRL-7250) | outcome (HEK293) | outcome (HaCat) | max response (KB-3-1) 35.7%

NC(=O)NC(=O)Cc1ccccc1
inactive: Potency (GB4) | Potency (HB3) | Potency (ICS) | Potency (JCK) | Potency (N140) | Potency (P93_24) | Potency (P94_40) | Potency (PAD) | Potency (PC15) | Potency (PC26) | Potency (PC49) | Potency (SC27B) | Potency (TAB109) | Potency (TAB113) | Potency (TAB165) | Potency (W2) | max response (CRL-7250) 3.98% | outcome (HEK293) | outcome (HaCat) | max response (KB-3-1) 5.24%

COc1ccccc1O
inactive: Potency (GB4) | Potency (HB3) | Potency (ICS) | Potency (JCK) | Potency (N140) | Potency (P93_24) | Potency (P94_40) | Potency (PAD) | Potency (PC15) | Potency (PC26) | Potency (PC49) | Potency (SC27B) | Potency (TAB109) | Potency (TAB113) | Potency (TAB165) | Potency (W2) | max response (CRL-7250) 3.64% | max response (HEK293) -17.2% | max response (HaCat) 3.89% | max response (KB-3-1) -18.3% and -7.82%

C#CCN(C)Cc1ccccc1
inactive: Potency (GB4) | Potency (HB3) | Potency (ICS) | Potency (JCK) | Potency (N140) | Potency (P93_24) | Potency (P94_40) | Potency (PAD) | Potency (PC15) | Potency (PC26) | Potency (PC49) | Potency (SC27B) | Potency (TAB109) | Potency (TAB113) | Potency (TAB165) | Potency (W2) | max response (CRL-7250) 4.31% | max response (HEK293) -27.7% | outcome (HaCat) | max response (KB-3-1) -4.93%

COc1cc(C(=O)N2CCOCC2)cc(OC)c1OC
inactive: Potency (GB4) | Potency (HB3) | Potency (ICS) | Potency (JCK) | Potency (N140) | Potency (P93_24) | Potency (P94_40) | Potency (PAD) | Potency (PC15) | Potency (PC26) | Potency (PC49) | Potency (SC27B) | Potency (TAB109) | Potency (TAB113) | Potency (TAB165) | Potency (W2) | max response (CRL-7250) 0.938% | max response (HEK293) 1.96% | outcome (HaCat) | max response (KB-3-1) 4.09% and 1.86%

C[C@H](N)[C@H](O)c1cccc(O)c1
inactive: Potency (GB4) | Potency (HB3) | Potency (ICS) | Potency (JCK) | Potency (N140) | Potency (P93_24) | Potency (P94_40) | Potency (PAD) | Potency (PC15) | Potency (PC26) | Potency (PC49) | Potency (SC27B) | Potency (TAB109) | Potency (TAB113) | Potency (TAB165) | Potency (W2) | max response (CRL-7250) -3.27% | outcome (HEK293) | outcome (HaCat) | max response (KB-3-1) 1.71%
